Measurements taken from PubChem BioAssay (Tox21).
Several values for one entry are separate records, joined by “and”; a condition that tells them apart may be missing. Identical values can stand only once. Results filed as inconclusive are left out. Where a structure was tested more than once in an assay, its records may differ in their call. Activity calls are given as the source filed them. Calls come from the whole dose curve; as a rule, active = well fitted curve in the direction sought with a large enough effect in the repeat runs; inconclusive = weak or mixed curves; inactive = no such curve, though single readings can be large; an effect the other way counts as inactive or inconclusive.

Columns and labels:
[1] = qHTS RealTime-Glo MT Cell Viability Assay in HEK293 cells - 16 hour (AID 1224872); note: nearly all actives have a fitted effect of over 50% in size; note: potency is the fitted concentration of half-maximal effect; for activity change, negative = cytotoxicity: top concentration of the series differs between compounds
Summary of the method: (§1)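 Luminescence generated by NanoLuc from substrate produced by living HEK293 cells served as the viability signal. Each value reflects the reading at its stated time point during continuous 40 h compound exposure at 37 C.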

[2] = qHTS RealTime-Glo MT Cell Viability Assay in HepG2 cells - 8 hour (AID 1224873); note: nearly all actives have a fitted effect of over 55% in size
Summary of the method: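 HepG2 cells mixed with RealTime-Glo MT reagents (NanoLuc plus cell-permeant prosubstrate) were seeded at 600 cells/well, incubated 5 h at 37 C/5% CO2, then pinned with compounds in DMSO; nonlytic luminescence tracked viability during 40 h treatment.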

[3] = qHTS RealTime-Glo MT Cell Viability Assay in HEK293 cells - 40 hour (AID 1224874); conditions: RealTime-Glo luminescence; max response: stronger effect = lower value; note: nearly all actives have a fitted effect of over 50% in size; note: potency is the fitted concentration of half-maximal effect
Summary of the method: (§2)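 Viable HEK293 cells reduce a cell-permeant prosubstrate; the product diffuses out and is consumed by NanoLuc in the medium to give light. Compounds went in after a 5 h incubation and plates were read over the treatment course.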

[4] = A CellTox Green Cytotoxicity Assay to monitor cytotoxicity in HepG2 cells - 16 hour (AID 1224876); note: nearly all actives have a fitted effect of over 45% in size; note: potency is the fitted concentration of half-maximal effect
Summary of the method: (§3)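 Using 1536-well format, dye-containing HepG2 suspension was seeded, allowed 5 h at 37 C/5% CO2, dosed by pintool with compounds, positive and negative controls, and imaged for fluorescence across 40 h.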

[5] = qHTS RealTime-Glo MT Cell Viability Assay in HepG2 cells - 32 hour (AID 1224877); note: nearly all actives have a fitted effect of over 55% in size; note: potency is the fitted concentration of half-maximal effect
Summary of the method: (§4)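 Tox21 10K library screened in qHTS format on HepG2 cells carrying RealTime-Glo reagents. Compounds were added after a 5 h preincubation, and the luminescent signal from continuous culture was measured repeatedly during 40 h treatment.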

[6] = A CellTox Green Cytotoxicity Assay to monitor cytotoxicity in HepG2 cells - 24 hour (AID 1224878); note: nearly all actives have a fitted effect of over 45% in size; note: potency is the fitted concentration of half-maximal effect
Summary of the method: as §3

[7] = A CellTox Green Cytotoxicity Assay to monitor cytotoxicity in HepG2 cells - 40 hour (AID 1224879); note: nearly all actives have a fitted effect of over 40% in size; note: potency is the fitted concentration of half-maximal effect
Summary of the method: as §3

[8] = qHTS RealTime-Glo MT Cell Viability Assay in HEK293 cells - 0 hour (AID 1224880); note: top concentration of the series differs between compounds; nearly all actives have a fitted effect of over 45% in size
Summary of the method: as §2

[9] = A CellTox Green Cytotoxicity Assay to monitor cytotoxicity in HepG2 cells - 0 hour (AID 1224882); note: nearly all actives have a fitted effect of over 35% in size
Summary of the method: as §3

[10] = A CellTox Green Cytotoxicity Assay to monitor cytotoxicity in HepG2 cells - 32 hour (AID 1224883); note: nearly all actives have a fitted effect of over 50% in size; note: potency is the fitted concentration of half-maximal effect
Summary of the method: as §3

[11] = qHTS RealTime-Glo MT Cell Viability Assay in HepG2 cells - 16 hour (AID 1224885); note: nearly all actives have a fitted effect of over 50% in size
Summary of the method: as §4

[12] = qHTS RealTime-Glo MT Cell Viability Assay in HEK293 cells - 24 hour (AID 1224886); note: nearly all actives have a fitted effect of over 50% in size; note: potency is the fitted concentration of half-maximal effect; for activity change, negative = cytotoxicity: top concentration of the series differs between compounds
Summary of the method: as §1

[13] = qHTS RealTime-Glo MT Cell Viability Assay in HEK293 cells - 8 hour (AID 1224887)
Summary of the method: as §2

[14] = qHTS RealTime-Glo MT Cell Viability Assay in HepG2 cells - 0 hour (AID 1224889); note: nearly all actives have a fitted effect of over 50% in size
Summary of the method: as §4

[15] = qHTS assay to identify small molecule antagonists of the estrogen receptor alpha (ER-alpha) signaling pathway using the BG1 cell line in the presence of 0.1 nM 17-beta-estradiol - cell viability counter screen (AID 1259241); note: nearly all actives have a fitted effect of over 40% in size
Summary of the method: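 CellTiter-Fluor read (30 min, 37C) on ER-alpha/ERE-luc VM7Luc4E2 cells; 22 hr compound treatment; agonist 0.1 nM E2 final; same-well multiplex.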

[16] = A CellTox Green Cytotoxicity Assay to monitor cytotoxicity in HepG2 cells - 8 hour (AID 1224890); note: nearly all actives have a fitted effect of over 45% in size
Summary of the method: as §3

[17] = A CellTox Green Cytotoxicity Assay to monitor cytotoxicity in HEK293 cells - 32 hour (AID 1224881); note: nearly all actives have a fitted effect of over 40% in size; note: potency is the fitted concentration of half-maximal effect
Summary of the method: (§5)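 Fluorescence intensity, read at 0, 8, 16, 24, 32 and 40 h of compound treatment, reflected dye binding to DNA of dead HEK293 cells; compounds (23 nL, DMSO) were added 5 h after plating cells with reagent.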

[18] = A CellTox Green Cytotoxicity Assay to monitor cytotoxicity in HEK293 cells - 8 hour (AID 1224884); note: nearly all actives have a fitted effect of over 35% in size
Summary of the method: as §5

[19] = A CellTox Green Cytotoxicity Assay to monitor cytotoxicity in HEK293 cells - 16 hour (AID 1224888); note: nearly all actives have a fitted effect of over 35% in size
Summary of the method: as §5
% is set by controls: 0 for no effect and ±100 for the full control effect.

CC1(C)C(=O)N(CO)C(=O)N1CO
inactive: Potency [1] | Potency [2] | max response [3] 2.01% | Potency [4] | Potency [5] | Potency [6] | Potency [7] | Potency [8] | Potency [9] | Potency [10] | Potency [11] | Potency [12] | Potency [13] | Potency [14] | Potency [15]

O=C(O)c1cccc(Cl)n1
inactive: Potency [1] | Potency [2] | max response [3] 7.12% | Potency [4] | Potency [5] | Potency [6] | Potency [8] | Potency [9] | Potency [10] | Potency [11] | Potency [12] | Potency [13] | Potency [14] | Potency [16] | Potency [15]

CCN(CC)CCOC(=O)C1(C2CCCCC2)CCCCC1
active: Potency [1] 21.3 µM | Potency [4] 23.9 µM | Potency [6] 23.9 µM | Potency [7] 23.9 µM | Potency [17] 23.9 µM | Potency [10] 23.9 µM
inactive: Potency [2] | Potency [9] | Potency [18] | Potency [11] | Potency [15]

N[C@@H](CSSC[C@H](N)C(=O)O)C(=O)O
inactive: activity change, negative = cytotoxicity [1] 13.2% [at 0.29 µM] | viability change, negative = cytotoxic [2] 3.56% [at 0.29 µM] | max response [3] 2.95% | activity change, negative = cytotoxic [5] -2.71% [at 0.29 µM] | cytotoxicity increase [7] 5.29% [at 0.29 µM] | activity change, negative = cytotoxicity [8] 18.3% [at 0.29 µM] | cytotoxicity increase [18] 26.5% [at 0.29 µM] | activity change, negative = cytotoxic [11] 0.777% [at 0.29 µM] | activity change, negative = cytotoxicity [12] 9.89% [at 0.29 µM] | activity change, negative = cytotoxicity [13] 16.3% [at 0.29 µM] | activity change [19] 14.4% [at 0.29 µM, stronger effect = higher value] | activity change, negative = cytotoxicity [14] 0.0589% [at 0.29 µM] | activity change, negative = cytotoxicity [15] 0.433% [at 0.349 µM]

Cc1c(C)n(Cc2ccccc2)c2ccc(C(=O)OCCN(C)C)cc12
active: Potency [4] 23.9 µM | Potency [5] 23.9 µM | Potency [6] 23.9 µM | Potency [7] 23.9 µM | Potency [10] 23.9 µM
inactive: Potency [1] | Potency [2] | Potency [8] | Potency [9] | Potency [18] | Potency [13] | Potency [19] | Potency [14] | Potency [15]

C=C(c1ccc(C(=O)O)cc1)c1cc2c(cc1C)C(C)(C)CCC2(C)C
30.9 µM (active) and inactive: Potency [17]
inactive: Potency [1] | Potency [2] | Potency [5] | Potency [8] | Potency [9] | Potency [18] | Potency [11] | Potency [13] | Potency [14] | Potency [16] | Potency [15]
active: Potency [4] 24.5 µM | Potency [6] 38.9 µM | Potency [7] 49 µM and 23.9 µM | Potency [10] 43.6 µM

CC1(C)COCN1
inactive: Potency [1] | Potency [2] | max response [3] -0.12% | Potency [4] | Potency [5] | Potency [6] | Potency [7] | Potency [8] | Potency [9] | Potency [10] | Potency [18] | Potency [11] | Potency [12] | Potency [13] | Potency [14] | Potency [15]

Oc1ccc(-c2ccccc2)c(Cl)c1
inactive: Potency [2] | Potency [5] | Potency [8] | Potency [18] | Potency [11] | Potency [14] | Potency [15]
active: Potency [1] 24.5 µM | Potency [3] 21.9 µM | Potency [4] 49 µM | Potency [6] 49 µM | Potency [7] 49 µM | Potency [10] 49 µM | Potency [12] 24.5 µM
